MBD2 inh = blocks human MBD2 binding to methylated DNA; Q9UBB5; TR-FRET, MBD2 binding to methylated oligonucleotide; inhibition, % at 4.4 µM; 370,000 compounds, 0.31% hits; in the data active = inhibition above about 13%
LEDGF integ inh = blocks HIV-1 LEDGF/p75-dependent DNA integration. TR-FRET IN-LEDGF/p75 DNA integration, Eu/Cy5. inhibition, % at 3.7 µM. 370,000 compounds, 0.64% hits;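 active = inhibition above the screen-wide mean plus 3 SD, cut at about 13% in these data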;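 note: signal is the Cy5 over europium emission ratio at 671 and 618 nm; 0% = plate median of compound wells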
PLCb3 inh = PLC-beta3 (human) inhibition, primary screen; 370,000 compounds, 0.18% hits; Purified PLC-beta3, fluorogenic substrate, fluorescence; Q01970; inhibition, % at 12.2 µM; in the data active = inhibition above about 11%;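 note: 0% = median of compound wells on plate and 100% = full blocker control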
PLC-gamma1 inh = PLC-gamma1 (human) inhibition, primary screen; P19174; 370,000 compounds, 0.84% hits; inhibition, % at 12.2 µM; purified PLC-gamma1, fluorogenic substrate, fluorescence; in the data active = inhibition above about 9.5%
Target sequence (P19174 whole entry, looked up): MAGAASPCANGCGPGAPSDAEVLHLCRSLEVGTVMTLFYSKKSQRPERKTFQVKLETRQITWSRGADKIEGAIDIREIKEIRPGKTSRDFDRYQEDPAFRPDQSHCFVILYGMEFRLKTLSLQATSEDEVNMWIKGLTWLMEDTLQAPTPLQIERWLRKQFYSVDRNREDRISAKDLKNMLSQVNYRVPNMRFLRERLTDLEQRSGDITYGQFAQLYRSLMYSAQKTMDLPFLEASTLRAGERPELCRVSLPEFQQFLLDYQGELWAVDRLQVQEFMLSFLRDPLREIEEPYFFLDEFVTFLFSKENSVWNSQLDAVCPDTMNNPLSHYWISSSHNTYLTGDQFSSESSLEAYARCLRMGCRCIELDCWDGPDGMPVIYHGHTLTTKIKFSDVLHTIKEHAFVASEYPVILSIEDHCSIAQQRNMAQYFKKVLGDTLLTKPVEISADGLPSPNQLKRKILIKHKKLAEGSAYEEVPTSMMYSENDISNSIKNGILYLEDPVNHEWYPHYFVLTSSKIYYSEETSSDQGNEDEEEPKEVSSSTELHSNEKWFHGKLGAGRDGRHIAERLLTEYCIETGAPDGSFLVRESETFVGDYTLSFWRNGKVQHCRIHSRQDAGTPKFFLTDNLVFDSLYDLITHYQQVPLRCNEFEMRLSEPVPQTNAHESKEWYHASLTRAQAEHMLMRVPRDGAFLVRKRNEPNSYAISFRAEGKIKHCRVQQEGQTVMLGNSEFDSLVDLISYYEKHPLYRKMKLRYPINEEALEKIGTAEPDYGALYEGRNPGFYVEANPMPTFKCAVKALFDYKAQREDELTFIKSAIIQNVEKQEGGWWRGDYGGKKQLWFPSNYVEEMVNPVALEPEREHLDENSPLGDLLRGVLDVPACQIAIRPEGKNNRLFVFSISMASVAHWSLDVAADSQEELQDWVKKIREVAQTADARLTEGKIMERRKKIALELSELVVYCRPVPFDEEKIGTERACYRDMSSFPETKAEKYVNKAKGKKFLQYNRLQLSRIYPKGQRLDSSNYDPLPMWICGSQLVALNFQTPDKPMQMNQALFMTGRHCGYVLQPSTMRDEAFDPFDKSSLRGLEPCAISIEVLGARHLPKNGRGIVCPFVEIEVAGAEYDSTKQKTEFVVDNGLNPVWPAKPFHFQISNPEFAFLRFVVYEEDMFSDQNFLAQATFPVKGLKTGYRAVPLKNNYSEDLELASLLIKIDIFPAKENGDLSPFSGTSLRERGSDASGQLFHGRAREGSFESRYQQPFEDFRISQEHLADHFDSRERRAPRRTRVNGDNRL
UHRF1 MBD2 ctr = UHRF1 methyl-DNA binding inhibition; Q96T88; UHRF1 binding to methylated oligo, TR-FRET; inhibition, % at 4.4 µM; 370,000 compounds, 0.75% hits;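 note: UHRF1 SRA domain binding a hemimethylated CpG hairpin DNA probe; 0% = median of test compound wells and 100% = reference inhibitor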
UHRF1 ctr MBD2 = UHRF1 methyl-oligo binding inhibition as MBD2 counter-screen; shares compounds with MBD2 inh; UHRF1 binding to methylated oligonucleotide, TR-FRET; inhibition, % at 4.4 µM; 1,000 compounds, 25% hits; AID 720530;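 note: UHRF1 SRA domain binding a labeled hemimethylated CpG hairpin DNA; 0% = vehicle only and 100% = reference inhibitor with vehicle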
MBD2 DBD conf = MBD2-DBD methyl-DNA binding inhibition, TR-FRET confirmation; AID 720531; inhibition, % at 4.4 µM; shares compounds with MBD2 inh; 1,000 compounds, 26% hits; TR-FRET MBD2-DBD binding to methylated oligonucleotide; in the data active = inhibition above about 14%
Starred values were filed as active, the others as inactive; i = inactive; nt = not tested or not shown. An excerpt weighted towards active compounds, which were near 2.3% of everything screened. Cut-off read from the data, not from the text of the source, unless noted: active = inhibition above about 21%; inactive = the rest.

SMILES	MBD2 inh	LEDGF integ inh	PLCb3 inh	PLC-gamma1 inh	UHRF1 MBD2 ctr	UHRF1 ctr MBD2	MBD2 DBD conf
CC(Oc1ccccc1Cl)C(=O)/C=C/N(C)C (configuration not stated)	17.5*	-2.9	-11.8	-5.0	-3.9	7.3	2.9
CC(C)(C)C(=O)NC1CCN(S(=O)(=O)c2ccccc2F)CC1	14.6*	3.9	2.8	3.0	-0.8	6.8	2.6
NNC(=O)Cn1c2ccccc2c2ccccc21	13.8*	3.4	1.8	2.4	-2.4	7.9	2.9
O=C1CC(c2ccco2)CC(O)=C1C=Nc1ccccc1-c1ccccc1 (configuration not stated)	5.5	2.5	-14.1	-7.4	-1.4	nt	nt
Cn1nnnc1SCC(=O)N1CCCCC1	7.7	-1.4	-6.4	-0.3	19.8	nt	nt
Cc1ccc(CN2CCCCC(NC(=O)c3ccccc3)C2=O)cc1 (configuration not stated)	2.4	-0.6	-1.3	-1.4	-0.5	nt	nt
COc1ccc(CCNC(=O)c2cc(-c3ccco3)nc3ccccc23)cc1	16.9*	9.5	-53.8	-17.0	21.1*	15.2	10.8
Cc1cc(C)n2nc(-c3ccc(F)cc3)cc2n1	27.9*	-4.5	-26.4	-17.7	-1.0	6.8	3.2
C[C@H](NS(=O)(=O)c1ccc([N+](=O)[O-])cc1)C(=O)NCCNC(=O)[C@@H](C)NS(=O)(=O)c1ccc([N+](=O)[O-])cc1	2.2	-0.7	-1.6	-0.1	2.2	nt	nt
CC(=O)c1ccccc1NC(=O)COC(=O)C1CCCN1S(=O)(=O)c1ccccc1F (configuration not stated)	15.4*	5.3	-20.8	-7.0	0.5	8.2	2.6
CCN(C(=O)COC(=O)/C=C/c1cccc(Br)c1)C1CCS(=O)(=O)C1 (configuration not stated)	15.9*	-0.4	-8.4	8.1	28.4*	7.4	0.0
O=C(Cn1cc(COC(=O)c2c3ccccc3cc3ccccc23)nn1)c1ccc(O)cc1	9.9	-6.0	i	i	20.1	nt	nt
Cc1ccc(-n2nc3c(c2NC(=O)c2cccs2)CS(=O)(=O)C3)c(C)c1	15.2*	-0.7	-4.2	-3.8	-1.7	5.9	3.1
Cc1ccc(-c2cc(-c3nnc4sc(COc5ccccc5)nn34)[nH]n2)cc1	-0.8	0.2	-4.2	2.9	-3.0	nt	nt
CCc1ccc(OC2(C)CCN(Cc3ccc4c(c3)OCCO4)C2)cc1 (configuration not stated)	-1.9	-2.9	-5.2	0.1	-1.0	nt	nt
O=C(CCC(=O)N1CCN(C2c3ccccc3-c3ccccc32)CC1)Nc1nnc(C(F)(F)F)s1	-6.2	2.1	3.0	2.8	-4.4	nt	nt
O=C(NNC(=O)c1ccccc1F)c1cccc(-n2cccc2)c1	24.4*	7.5	-0.1	-6.6	45.8*	45.8*	33.5*
Cc1ccc(Cn2cc(CN3[C@H](Cc4ccccc4)COc4cc(Br)ccc4S3(=O)=O)nn2)cc1	-0.7	-3.5	0.4	-1.1	-0.7	nt	nt
Cc1noc(C)c1Cn1nc(C(=O)O)c2ccccc2c1=O	31.8*	6.9	3.9	6.4	0.5	2.7	1.2
O=C(CCS(=O)(=O)c1ccccc1)N1CCCc2ccccc21	-0.6	-4.1	-7.7	-0.4	4.2	nt	nt
CC(=O)Nc1sc2c(c1-c1nc3ccccc3s1)CCCN(C(C)C)C2	50.2*	3.3	i	i	27.8*	35.1*	54.6*
Cc1ccccc1NC(=O)Cc1nc(COC(=O)CC(C)c2ccccc2)cs1 (configuration not stated)	19.5*	-0.9	-5.6	2.8	0.8	2.4	5.0
CC(=O)N1CCSc2ccc(S(=O)(=O)NCCc3ccc(C)cc3)cc21	-1.1	-4.6	-11.8	1.2	-0.2	nt	nt
O=C(O[C@H]1CC[C@@]23CCCN2C(=O)CCC[C@H]3C1)N1CCOCC1	-0.8	-0.9	-5.8	4.3	4.1	nt	nt
CNS(=O)(=O)c1cccc(C(=O)OCC(=O)Nc2ccccc2F)c1	16.7*	0.1	6.5	4.6	25.7*	4.1	1.8
SMILES	MBD2 inh	LEDGF integ inh	PLCb3 inh	PLC-gamma1 inh	UHRF1 MBD2 ctr	UHRF1 ctr MBD2	MBD2 DBD conf
Cc1ccc(-c2c(NC(=O)c3ccccc3)nc3ncccn23)cc1	-8.4	4.2	-402.0	-316.4	-0.8	nt	nt
CCOC(=O)c1ccc(NC(=O)Cn2c(C)nc3c(sc(=S)n3CC)c2=O)cc1	2.6	3.5	-1.2	0.9	6.2	nt	nt
CC(C)=CCC/C(C)=C/CN1CC(=O)N2[C@H](C[C@@]3(n4ccc5ccccc54)c4ccccc4N(S(=O)(=O)c4ccccc4)[C@@H]23)C1=O	0.5	6.6	0.7	0.4	-0.9	nt	nt
COc1ccc(-n2c(SCC(=O)N3CCCCC3C)nnc2-c2ccncc2)cc1 (configuration not stated)	0.7	-2.9	1.2	-1.6	1.8	nt	nt
COc1ccc(S(=O)(=O)N2CCN(C(=O)c3cc4c(s3)CCC4)CC2)cc1	22.0*	7.2	-8.1	-4.5	45.8*	46.3*	43.5*
S=C(NCc1ccc(Cl)cc1)OC1CCC12CCC(c1ccccc1)CC2 (configuration not stated)	0.1	-0.7	0.6	0.0	3.5	nt	nt
C/C(=N/NC(=O)Cc1cccs1)c1cccc([N+](=O)[O-])c1	-5.8	3.0	-1.3	-5.3	-1.5	nt	nt
Cc1nc2ccc(NS(=O)(=O)c3ccc(F)cc3F)cc2s1	-2.7	-0.8	-37.4	-29.6	-3.6	nt	nt
COc1ccc(C)cc1NC(=O)C1CCN(C(=O)c2ccco2)CC1	13.9*	2.7	-2.7	3.4	-2.1	8.7	3.1
CN(C)S(=O)(=O)c1cccc(C(=O)N/N=C\c2ccccc2)c1	-1.3	-3.3	-1.6	-0.1	2.5	nt	nt
COc1cccc(CC(=O)Nc2ccc(S(=O)(=O)N3CCCCC3)cc2)c1	13.3*	-0.7	5.3	8.8	1.0	4.5	3.1
O=C(Nc1nnc(CCN2CCCCC2)s1)c1ccccc1Cl	16.1*	3.8	-9.6	3.3	24.9*	6.8	2.5
Nn1c(-c2ccc(O)cc2)nnc1-c1ccc(O)cc1	22.8*	2.3	-8.2	2.0	2.5	5.3	3.4
CCCC(=O)OC12CCCN(C1)/C(=C/c1cccc(Cl)c1)C2 (configuration not stated)	3.7	-1.3	0.6	-0.1	0.1	nt	nt
O=C(CN1CCN(c2ccccn2)CC1)Nc1ccccc1	-3.0	-2.6	4.0	2.0	-0.5	nt	nt
Cc1onc(-c2ccccc2Cl)c1C(=O)N1CCC(Cc2ccccc2)CC1	15.8*	0.5	-9.2	5.0	29.4*	7.5	1.6
CC(C)CCN1C(=O)COc2ccccc2C1c1nnnn1-c1ccc2c(c1)OCCO2 (configuration not stated)	0.3	-1.0	3.9	-2.2	2.2	nt	nt
COc1ccc(CC(=O)N2CCN(c3cccc(C)c3C)CC2)cc1	15.8*	-2.5	-9.7	-2.7	1.5	4.9	3.5
COC(=O)c1ccc(OCc2cc(=O)n3ccsc3n2)cc1	13.4*	4.1	-12.5	-10.2	-2.8	10.8	5.9

Assay outcomes as filed in PubChem.
